# Test results: PubChem BioAssay (Tox21)
# Several values for one entry are separate records, joined by “and”; a condition that tells them apart may be missing. Equal values may be shown once. Results filed as inconclusive are left out. Entries that show only a call come without a potency. Some compounds were tested as several samples or in several runs, with calls that do not always agree. Activity calls are given as the source filed them. Unless noted, calls follow the shape of the full dose curve.
# Assays:
# [1] = Nuclear factor erythroid 2-related factor 2/antioxidant responsive element (Nrf2/ARE) small molecule agonists: qHTS cell viability counter screen in human keratinocytes (AID 1919968; active = well fitted curve in the direction sought with a large enough effect in the repeat runs; an effect the other way counts as inactive or inconclusive; also: nearly all actives have a fitted effect of over 55% in size; also: potency is read from the fitted curve at half-maximal effect)
# In short: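 KeratinoSens cells (HaCaT keratinocytes stably carrying an ARE-luciferase reporter) were seeded at 1,500 cells/well and rested 5 h at 37 C/5% CO2. They were then exposed to compounds in DMSO for 23 h. Viability was read by CellTiter-Fluor fluorescence after 1 h.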
# [2] = Nuclear factor erythroid 2-related factor 2/antioxidant responsive element (Nrf2/ARE) small molecule agonists: luciferase reporter gene qHTS assay in human keratinocytes (AID 1919969); also: nearly all actives have a fitted effect of over 35% in size; also: potency is read from the fitted curve at half-maximal effect
# [3] = molecular target: Gonadotropin-releasing hormone receptor (Homo sapiens) (UniProt P30968); test: Human gonadotropin-releasing hormone receptor (GnRHR) small molecule agonists, calcium flux assay in GnRHR-HEK293 cells (AID 1920063); also: nearly all actives have a fitted effect of over 35% in size
# In short: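 HEK293 cells stably expressing human GnRHR were plated 18 h at 37 °C, loaded with calcium dye 1 h at 37 °C, then given compound in agonist mode; fluorescence (Ex/Em 480/540) read kinetically for 3 min at 1 s intervals.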
# [4] = molecular target: KiSS-1 receptor (Homo sapiens) (UniProt Q969F8); test: Human kisspeptin (KISS1R) small molecule agonists, calcium flux assay in KISS1R-HEK293 cells (AID 1920064; active = well fitted curve in the direction sought with a large enough effect in the repeat runs; an effect the other way counts as inactive or inconclusive)
# In short: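 HEK293 cells stably expressing human KISS1R were plated 18 h at 37 °C, loaded with calcium dye for 1 h at 37 °C, then given compound by pin tool. Fluorescence (Ex/Em 480/540) was read kinetically for 3 min.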
# [5] = G protein-coupled receptor (GPCR) small molecule agonists, calcium flux assay: HEK293 wild type cell line counter screen (AID 1920065)
# In short: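 Cells were plated and cultured 18 h at 37 C/5% CO2, then loaded with calcium dye for 1 h at 37 C. Compounds in DMSO were pin-transferred in agonist mode, and fluorescence (Ex/Em 480/540) was read kinetically for 3 min at 1 s intervals.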
# [6] = p53 small molecule agonists, cell-based qHTS assay with human liver microsomes (AID 1963577);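 also: p53 response element beta-lactamase reporter cells with liver microsomes plus NADPH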
# In short: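 In this qHTS, p53 response-element beta-lactamase cells receive test compound together with a microsome/NADPH activating system (0.5 mg/mL final each) and are incubated 16 h at 37 C before LiveBLAzer fluorescence detection.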
# [7] = p53 small molecule agonists, cell-based qHTS assay with rat liver microsomes (AID 1963578)
# In short: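 Agonist mode in p53RE-bla reporter cells, with compounds co-incubated 16 h at 37 C alongside 0.5 mg/mL rat liver microsomes and 0.5 mg/mL NADPH (final), followed by a 2 h LiveBLAzer detection step.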
# [8] = p53 small molecule agonists, cell-based qHTS assay with human liver microsomes: qHTS cell viability counter screen (AID 1963579); also: nearly all actives have a fitted effect of over 45% in size
# In short: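 Metabolically activated exposure: compounds, human liver microsomes and NADPH (0.5 mg/mL final apiece) were added to p53RE-bla cells seeded 5 h earlier, left 16 h at 37 C, and then assessed for viability by CellTiter-Glo luminescence.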
# [9] = p53 small molecule agonists, cell-based qHTS assay with rat liver microsomes: qHTS cell viability counter screen (AID 1963580); also: nearly all actives have a fitted effect of over 45% in size
# In short: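 p53RE-bla HCT-116 cells were exposed 16 h at 37 C to compounds with rat liver microsomes (0.5 mg/mL) and NADPH (0.5 mg/mL). Viability was measured in the same wells as ATP content by CellTiter-Glo luminescence.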
# [10] = p53 small molecule agonists, cell-based qHTS assay: qHTS cell viability counter screen (AID 1963581); also: nearly all actives have a fitted effect of over 45% in size
# In short: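 p53RE-bla HCT-116 cells were exposed to compounds for 16 h at 37 C; after the beta-lactamase FRET read in the same wells, CellTiter-Glo was added and luminescence (intracellular ATP) read after 30 min at room temperature.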
# [11] = p53 small molecule agonists, cell-based qHTS assay (AID 1963582; active = well fitted activation curve with a large enough effect in the signal ratio in the repeat runs, not every such curve was filed as active; the % refers to the signal ratio)
# In short: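 p53RE-bla beta-lactamase reporter cells rested 5 h at 37 C/5% CO2, then received compounds in DMSO by pin transfer and were incubated 16 h at 37 C. LiveBLAzer B/G FRET substrate was loaded for 2 h at room temperature before fluorescence reading.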
# [12] = cAMP Responsive Elements (CRE) small molecule agonists, cell-based qHTS assay (AID 1963590)
# In short: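 CRE-bla HEK 293T cells in DMEM with 10% dialyzed FBS, NEAA, pyruvate and 25 mM HEPES were plated 18 h at 37 C/5% CO2, then exposed to compounds in DMSO for 3 h before LiveBLAzer B/G FRET substrate addition.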
# [13] = cAMP Responsive Elements (CRE) small molecule antagonists, cell-based qHTS assay (AID 1963591; active = well fitted inhibition curve with a large enough effect in the signal ratio in the repeat runs, not every such curve was filed as active; the % refers to the signal ratio)
# In short: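 CRE-bla HEK293T cells were plated 18 h at 37 °C/5% CO2, pinned with compound in DMSO, then stimulated with NKH477 at 0.25 uM final for 3 h. LiveBLAzer B/G FRET substrate was added and plates incubated 2 h at room temperature.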
# [14] = molecular target: D(2) dopamine receptor (Homo sapiens) (UniProt P14416); test: Dopamine D2 receptor (DRD2) small molecule agonists, cell-based qHTS assay (AID 1963594); also: nearly all actives have a fitted effect of over 35% in size
# In short: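 HEK293 cells stably expressing human DRD2, pre-treated with PDE inhibitor Ro20-1724 (0.1 mM final) and compound 10 min at room temperature, then stimulated with NKH477 (200nM […]) for 30 min. cAMP read by HTRF (665/620 nm).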
# [15] = molecular target: D(2) dopamine receptor (Homo sapiens) (UniProt P14416); test: Dopamine D2 receptor (DRD2) small molecule antagonists, cell-based qHTS assay (AID 1963595; active = well fitted inhibition curve with a large enough effect in the signal ratio in the repeat runs, with a control signal flat; the % refers to the signal ratio)
# In short: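 Antagonist mode in DRD2-HEK293 cells: after compound addition with 0.1 mM Ro20-1724, cells received quinpirole (12 nM) and NKH477 (200 nM) for 30 min at room temperature; HTRF cAMP read after 1 h detection.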
# [16] = molecular target: 5-hydroxytryptamine receptor 2A (Homo sapiens) (UniProt P28223); test: 5-hydroxytryptamine receptor 2A (HTR2A) small molecule agonists, cell-based qHTS assay (AID 1963587); also: nearly all actives have a fitted effect of over 30% in size
# In short: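 CHO cells stably expressing human HTR2A, plated 18 h, loaded with calcium dye 1 h at 37 C. Agonist mode: compounds added and intracellular calcium fluorescence recorded kinetically for 2 min at 1 sec intervals.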
# [17] = molecular target: Muscarinic acetylcholine receptor M1 (Homo sapiens) (UniProt P11229); test: Cholinergic receptor muscarinic 1 (CHRM1) small molecule antagonists, cell-based qHTS assay (AID 1963588); also: nearly all actives have a fitted effect of over 40% in size
# In short: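 CHRM1-CHO calcium-flux assay, antagonist mode. Cells were seeded 18 h, dye-loaded 1 h at 37 C and given compound for 5 min at RT, then acetylcholine was added at 50nM. FDSS fluorescence was read 3 min; 15 concentrations, three runs.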
# [18] = molecular target: Muscarinic acetylcholine receptor M1 (Homo sapiens) (UniProt P11229); test: Cholinergic receptor muscarinic 1 (CHRM1) small molecule agonists, cell-based qHTS assay (AID 1963589); also: nearly all actives have a fitted effect of over 35% in size
# In short: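 CHO cells stably expressing human CHRM1, seeded 18 h at 37 C/5% CO2, dye-loaded 1 h at 37 C, then given compound in agonist mode; intracellular calcium fluorescence read kinetically at 1 s intervals. Fifteen concentrations, three independent runs.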
# [19] = molecular target: Beta-2 adrenergic receptor (Homo sapiens) (UniProt P07550); test: Adrenergic beta2 receptor (ADRB2) small molecule antagonists, cell-based qHTS assay (AID 1963592); also: series mostly up to about 92 µM; nearly all actives have a fitted effect of over 50% in size
# In short: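 Cells (CHO, stable ADRB2 overexpression) incubated 18-20hr at 37C; compounds added from DMSO; agonist mix (1nM isoproterenol, 100uM IBMX, 25uM Ro-20-1724) added; 0.5hr RT; d2-cAMP and anti-cAMP-cryptate added; 1hr RT; 665/615 nm read.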
# Chain of Gonadotropin-releasing hormone receptor (Homo sapiens) (P30968 whole entry, looked up): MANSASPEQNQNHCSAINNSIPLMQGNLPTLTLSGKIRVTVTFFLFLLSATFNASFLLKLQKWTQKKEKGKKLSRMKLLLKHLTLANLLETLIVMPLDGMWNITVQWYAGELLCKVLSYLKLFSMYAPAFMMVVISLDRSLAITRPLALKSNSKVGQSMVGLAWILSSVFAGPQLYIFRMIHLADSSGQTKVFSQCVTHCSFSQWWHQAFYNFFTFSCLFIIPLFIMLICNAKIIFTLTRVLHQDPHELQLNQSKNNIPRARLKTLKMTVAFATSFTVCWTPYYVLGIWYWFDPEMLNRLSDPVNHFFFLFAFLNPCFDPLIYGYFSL
# Chain of KiSS-1 receptor (Homo sapiens) (Q969F8 whole entry, looked up): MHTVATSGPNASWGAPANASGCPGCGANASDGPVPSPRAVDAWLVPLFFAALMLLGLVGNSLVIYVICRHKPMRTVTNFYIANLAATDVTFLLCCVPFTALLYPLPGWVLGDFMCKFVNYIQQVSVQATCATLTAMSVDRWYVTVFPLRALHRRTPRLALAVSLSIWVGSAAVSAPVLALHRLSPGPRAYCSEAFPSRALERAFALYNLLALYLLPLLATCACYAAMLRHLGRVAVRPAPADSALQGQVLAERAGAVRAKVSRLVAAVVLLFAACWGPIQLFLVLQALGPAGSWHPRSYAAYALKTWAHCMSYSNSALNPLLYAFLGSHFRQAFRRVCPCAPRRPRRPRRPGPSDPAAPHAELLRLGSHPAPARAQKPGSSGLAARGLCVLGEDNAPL
# Chain of 5-hydroxytryptamine receptor 2A (Homo sapiens) (P28223 whole entry, looked up): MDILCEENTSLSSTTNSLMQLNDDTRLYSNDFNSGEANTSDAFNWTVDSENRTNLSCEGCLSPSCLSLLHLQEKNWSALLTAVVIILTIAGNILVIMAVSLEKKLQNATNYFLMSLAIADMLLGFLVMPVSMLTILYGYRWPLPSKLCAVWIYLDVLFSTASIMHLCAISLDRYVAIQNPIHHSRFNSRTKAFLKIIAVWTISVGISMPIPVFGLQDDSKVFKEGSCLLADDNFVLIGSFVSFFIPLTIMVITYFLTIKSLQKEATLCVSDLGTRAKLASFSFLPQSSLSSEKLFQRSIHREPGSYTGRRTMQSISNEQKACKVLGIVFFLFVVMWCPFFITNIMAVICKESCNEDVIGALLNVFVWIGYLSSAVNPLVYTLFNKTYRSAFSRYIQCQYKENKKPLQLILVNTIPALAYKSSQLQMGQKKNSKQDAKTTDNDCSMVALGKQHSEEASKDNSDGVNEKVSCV
# Chain of Muscarinic acetylcholine receptor M1 (Homo sapiens) (P11229 whole entry, looked up): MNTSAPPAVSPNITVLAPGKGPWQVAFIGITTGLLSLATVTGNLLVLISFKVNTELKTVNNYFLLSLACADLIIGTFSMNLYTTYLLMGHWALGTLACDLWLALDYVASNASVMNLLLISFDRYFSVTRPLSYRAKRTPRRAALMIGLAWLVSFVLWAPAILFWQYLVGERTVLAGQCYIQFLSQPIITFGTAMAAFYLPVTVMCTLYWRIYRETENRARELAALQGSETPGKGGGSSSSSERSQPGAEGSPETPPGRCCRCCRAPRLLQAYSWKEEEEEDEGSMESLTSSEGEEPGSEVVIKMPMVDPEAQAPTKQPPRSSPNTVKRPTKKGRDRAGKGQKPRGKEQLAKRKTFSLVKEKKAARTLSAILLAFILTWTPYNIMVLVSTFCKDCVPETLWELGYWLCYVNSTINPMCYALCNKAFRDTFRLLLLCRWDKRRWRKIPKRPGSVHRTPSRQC
# Chain of D(2) dopamine receptor (Homo sapiens) (P14416 whole entry, looked up): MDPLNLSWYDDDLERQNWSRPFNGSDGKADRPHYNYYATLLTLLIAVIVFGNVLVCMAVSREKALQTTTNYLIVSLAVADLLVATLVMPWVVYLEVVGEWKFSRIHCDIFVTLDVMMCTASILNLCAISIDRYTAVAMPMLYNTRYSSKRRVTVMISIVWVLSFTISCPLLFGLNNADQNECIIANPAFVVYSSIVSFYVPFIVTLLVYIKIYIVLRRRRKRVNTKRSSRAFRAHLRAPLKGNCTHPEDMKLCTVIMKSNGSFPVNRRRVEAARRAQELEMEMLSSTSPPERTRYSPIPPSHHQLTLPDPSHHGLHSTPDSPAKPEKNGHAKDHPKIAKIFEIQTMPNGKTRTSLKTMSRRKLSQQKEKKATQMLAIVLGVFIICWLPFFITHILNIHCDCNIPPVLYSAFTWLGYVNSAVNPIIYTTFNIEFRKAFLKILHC
# Chain of Beta-2 adrenergic receptor (Homo sapiens) (P07550 whole entry, looked up): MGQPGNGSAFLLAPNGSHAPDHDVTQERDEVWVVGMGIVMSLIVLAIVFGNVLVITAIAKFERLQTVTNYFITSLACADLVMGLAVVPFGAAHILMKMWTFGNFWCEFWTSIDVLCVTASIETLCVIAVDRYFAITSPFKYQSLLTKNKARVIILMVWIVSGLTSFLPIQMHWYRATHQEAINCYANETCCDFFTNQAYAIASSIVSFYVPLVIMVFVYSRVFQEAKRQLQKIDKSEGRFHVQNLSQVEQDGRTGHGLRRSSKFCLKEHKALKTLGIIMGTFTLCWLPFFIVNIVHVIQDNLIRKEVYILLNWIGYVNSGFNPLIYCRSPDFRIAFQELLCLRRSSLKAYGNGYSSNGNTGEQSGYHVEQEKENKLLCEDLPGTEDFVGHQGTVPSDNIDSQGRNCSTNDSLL
Structure (SMILES),Potency [1],Potency [2],Potency [3],Potency [4],Potency [5],Potency [6],Potency [7],Potency [8],Potency [9],Potency [10],Potency [11],Potency [12],Potency [13],Potency [14],Potency [15],Potency [16],Potency [17],Potency [18],Potency [19]
COc1ccc(C(CN(C)C)C2(O)CCCCC2)cc1 (centres undefined),inactive,inactive,inactive,inactive,inactive,inactive,inactive,inactive,inactive,inactive,inactive,inactive,inactive,inactive,inactive,–,–,–,–
CN(CCO)CCO,inactive,inactive,inactive,inactive,inactive,inactive,inactive,inactive,inactive,inactive,inactive,inactive,inactive,inactive,inactive,inactive,inactive,inactive,inactive
O=C(O)CC(O)(CC(=O)O)C(=O)O,inactive,inactive,inactive,inactive,inactive,inactive,inactive,inactive,inactive,inactive,inactive,inactive,inactive,inactive,inactive,–,–,–,inactive
CCCCOC(=O)COC(=O)c1ccccc1C(=O)OCCCC,inactive,inactive,inactive,inactive,inactive,inactive,inactive,inactive,inactive,inactive,inactive,inactive,inactive,–,inactive,inactive,inactive,inactive,inactive
CCCCN(CCCCO)N=O,inactive,inactive,inactive,inactive,inactive,inactive,inactive,inactive,inactive,inactive,inactive,inactive,inactive,inactive,inactive,inactive,inactive,inactive,inactive
C=CCc1ccc2c(c1)OCO2,inactive,inactive,inactive,inactive,inactive,inactive,inactive,inactive,inactive,inactive,inactive,inactive,inactive,inactive,inactive,–,–,–,inactive
Nc1cccc2ccccc12,inactive,inactive and 61.1 µM (active),inactive,inactive,inactive,inactive,inactive,inactive,inactive,inactive,inactive,inactive,inactive,inactive,inactive,inactive,inactive,inactive,inactive
COc1cccc(C=O)c1,inactive,inactive,inactive,inactive,inactive,inactive,inactive,inactive,inactive,inactive,inactive,inactive,inactive,inactive,inactive,inactive,inactive,inactive,inactive
Clc1cnc(Oc2ccc(Oc3ncc(Cl)cc3Cl)cc2)c(Cl)c1,inactive,inactive,inactive,inactive,inactive,inactive,inactive,inactive,inactive,inactive,inactive,inactive,inactive,inactive,inactive,inactive,inactive,inactive,inactive
C#CCOC(C(=O)OCCN(C)C)(c1ccccc1)c1ccccc1,inactive,inactive,inactive,inactive,inactive,inactive,inactive,inactive,inactive,inactive,inactive,inactive,–,inactive,inactive,inactive,inactive,inactive,inactive
CCOc1cc(C=O)ccc1O,inactive,inactive,inactive,inactive,inactive,inactive,inactive,inactive,inactive,inactive,inactive,inactive,inactive,inactive,inactive,inactive,inactive,inactive,inactive
ClC(Cl)=C(c1ccc(Cl)cc1)c1ccc(Cl)cc1,39.5 µM (active),inactive,inactive,inactive,inactive,inactive,inactive,inactive,inactive,inactive,inactive,inactive,inactive,inactive,inactive,inactive,inactive,inactive,inactive
O=S(=O)(c1ccc(O)cc1)c1ccc(O)cc1,inactive,inactive,inactive,inactive,inactive,inactive,inactive,inactive,inactive,inactive,inactive,inactive,inactive,inactive,inactive,inactive,inactive,–,inactive
C[C@]12CCC(=O)C=C1CC[C@@H]1[C@@H]2CC[C@@]2(C)[C@H]1CC[C@]2(C)O,inactive,inactive,inactive,inactive,inactive,inactive,inactive,inactive,inactive,inactive,inactive,inactive,–,inactive,inactive,–,–,–,inactive
O=C(O)CCCc1ccc(N(CCCl)CCCl)cc1,inactive,inactive,inactive,inactive,inactive,inactive,inactive,inactive,inactive,inactive,inactive,inactive,inactive,inactive,inactive,–,–,–,inactive
Nc1ccc(Cc2ccc(N)cc2)cc1,inactive,inactive,inactive,inactive,inactive,inactive,inactive,inactive,inactive,inactive,inactive,–,inactive,inactive,inactive,–,–,–,–
